From the antibiotic and cytotoxicity screens of Wong et al. (2023)
Screen size: about 39,000 compounds; about 3,300 (8.5%) were called active. Only a selection was taken, and actives are over-represented in it overall.

The molecules below were run on HepG2 (assay: cytotoxicity call (relative viability < 0.9)). Settings: 10 µM.
In the case of `Nc1nc(N)c2c(n1)CCCC2`, the cytotoxicity call was “inactive”.
`COC(=O)Nc1nc2cc(C(=O)c3cccs3)ccc2[nH]1` was tested, and the cytotoxicity call was “inactive”.
`C[C@H](CO)N1C[C@H](C)[C@@H](CN(C)S(=O)(=O)c2cccs2)Oc2ccc(NC(=O)Cc3ccccc3)cc2C1=O` was tested, and the cytotoxicity call was “inactive”.
`C[C@H]1CN([C@@H](C)CO)C(=O)c2cc(NC(=O)Nc3ccc(C(F)(F)F)cc3)ccc2O[C@@H]1CN(C)Cc1ccc(C(=O)Nc2ccccc2N)cc1` was tested, and the cytotoxicity call was “inactive”.
For `CC(C)NC(=O)Nc1ccc2c(c1)C(=O)N([C@H](C)CO)C[C@@H](C)[C@H](CN(C)Cc1ccc(C(=O)O)cc1)O2`, the cytotoxicity call was “inactive”.
In the case of `Cc1ccc(S(=O)(=O)Nc2ccc3c(c2)CC(=O)N([C@@H](C)CO)C[C@@H](C)[C@@H](CN(C)Cc2ccc(Cl)c(Cl)c2)O3)cc1`, the cytotoxicity call was “active”.
For `CS(C)(=O)=O`, the cytotoxicity call was “active”.
`C[C@H]1CCCCO[C@H](CN(C)C)[C@@H](C)CN([C@@H](C)CO)C(=O)c2cc(NC(=O)Nc3cccc4ccccc34)ccc2O1` was tested, and the cytotoxicity call was “inactive”.
`COc1ccc(NC(=O)N(C)C[C@H]2OCCCC[C@@H](C)Oc3ccc(NC(=O)Nc4c(C)noc4C)cc3C(=O)N([C@H](C)CO)C[C@@H]2C)cc1` was tested, and the cytotoxicity call was “inactive”.
`C[C@H](CO)N1C[C@H](C)[C@@H](CN(C)C(=O)Nc2ccc(F)cc2)Oc2c(NC(=O)Nc3cccc4ccccc34)cccc2C1=O` was tested, and the cytotoxicity call was “inactive”.
`COC(=O)[C@@H]1[C@@H](CO)[C@@H]2Cn3c(cccc3=O)[C@@H]2N1C(=O)C1CC1` was tested, and the cytotoxicity call was “inactive”.
For `COCCNC(=O)C[C@H]1CC[C@@H]2[C@H](COC[C@H](O)CN2S(=O)(=O)c2ccccc2C)O1`, the cytotoxicity call was “inactive”.
`C[C@@H]1CN([C@@H](C)CO)C(=O)c2cccc(NC(=O)c3ccncc3)c2O[C@H]1CN(C)Cc1ccc2c(c1)OCO2` was tested, and the cytotoxicity call was “inactive”.
`C[C@@H]1CCCCO[C@@H](CN(C)C(=O)Nc2cccc3ccccc23)[C@@H](C)CN([C@@H](C)CO)C(=O)c2cc(NC(=O)Cc3ccccc3)ccc2O1` was tested, and the cytotoxicity call was “inactive”.
`O=C1O[C@@H](c2ccccc2)[C@@H](c2ccccc2)N2[C@@H](c3ccc(O)cc3)[C@]3(C(=O)Nc4ccccc43)[C@@H](C(=O)Nc3nc4ccccc4s3)[C@H]12` was tested, and the cytotoxicity call was “inactive”.
For `COc1ccc(CNC(=O)c2cc3c(c(-c4cccc(-c5ccc(C#N)cc5)c4)n2)[C@@H](CCO)N([S@](=O)C(C)(C)C)C3)cc1`, the cytotoxicity call was “inactive”.
With `NC[C@H](O)c1ccc(O)c(O)c1` the cytotoxicity call was “active”.
`COc1cccc(S(=O)(=O)N[C@H]2C=C[C@@H](CC(=O)NC3CCC3)O[C@H]2CO)c1` was tested, and the cytotoxicity call was “inactive”.
In the case of `COc1cccc(C#Cc2ccc3c(c2)O[C@H](CN(C)C(C)=O)[C@H](C)CN([C@@H](C)CO)S3(=O)=O)c1`, the cytotoxicity call was “inactive”.
`C[C@@H]1CCCCO[C@@H](CN(C)C(=O)CCC(F)(F)F)[C@H](C)CN([C@H](C)CO)C(=O)c2cc(NC(=O)NC3CCCCC3)ccc2O1` was tested, and the cytotoxicity call was “inactive”.
For `O=C(NCCCn1ccnc1)C(=O)NC[C@H]1OCCN1S(=O)(=O)c1ccc(F)cc1`, the cytotoxicity call was “inactive”.
In the case of `CC(C)NC(=O)Nc1ccc2c(c1)C(=O)N([C@@H](C)CO)C[C@@H](C)[C@@H](CN(C)Cc1ccc(C(F)(F)F)cc1)OCCCC[C@H](C)O2`, the cytotoxicity call was “inactive”.
`C[C@H]1CN([C@@H](C)CO)C(=O)c2cc(NC(=O)Nc3ccc(C(F)(F)F)cc3)ccc2O[C@@H]1CN(C)S(C)(=O)=O` was tested, and the cytotoxicity call was “inactive”.
In the case of `CN1CCN(C(=O)C[C@@H]2CC[C@@H]3[C@H](COc4ccc(NC(=O)C5CCOCC5)cc4C(=O)N3C)O2)CC1`, the cytotoxicity call was “inactive”.
For `COc1ccc(S(=O)(=O)N(C)C[C@H]2OCCCC[C@@H](C)Oc3ccc(NC(=O)Nc4ccc5c(c4)OCO5)cc3C(=O)N([C@@H](C)CO)C[C@@H]2C)cc1`, the cytotoxicity call was “active”.
`C[C@H](CO)N1C[C@H](C)[C@H](CN(C)Cc2ccc(Oc3ccccc3)cc2)Oc2ccc(NC(=O)Cn3cnnn3)cc2CC1=O` was tested, and the cytotoxicity call was “inactive”.
`COc1cc(/C=C/C(=O)N(C)CCN(C)C(=O)/C=C/c2cc(OC)c(OC)c(OC)c2)cc(OC)c1OC` was tested, and the cytotoxicity call was “inactive”.
For `C[C@@H]1CN([C@H](C)CO)C(=O)c2cc(C#CC3(O)CCCC3)cnc2O[C@@H]1CN(C)S(=O)(=O)c1ccc(F)cc1`, the cytotoxicity call was “inactive”.
In the case of `COc1ccc(C(=O)Nc2ccc(CN3C(=O)[C@]4(O[C@H](CCO)[C@@H]([Si](C)(C)F)[C@@H]4C)c4ccccc43)cc2)cc1`, the cytotoxicity call was “inactive”.
With `C[C@@H]1CN([C@H](C)CO)S(=O)(=O)c2ccc(C#Cc3ccc(F)cc3)cc2O[C@H]1CN(C)S(C)(=O)=O` the cytotoxicity call was “inactive”.
With `C[C@@H]1CN([C@H](C)CO)C(=O)c2cc(NC(=O)c3ccccc3)ccc2O[C@@H](C)CCCCO[C@H]1CN(C)S(=O)(=O)c1ccccc1` the cytotoxicity call was “active”.
With `Cc1noc(C)c1NC(=O)Nc1ccc2c(c1)C(=O)N([C@H](C)CO)C[C@H](C)[C@@H](CN(C)S(=O)(=O)c1ccc(F)cc1)OCCCC[C@@H](C)O2` the cytotoxicity call was “inactive”.
For `Cc1ccc(S(=O)(=O)Nc2ccc3c(c2)CC(=O)N([C@@H](C)CO)C[C@H](C)[C@@H](CN(C)Cc2ccc(Oc4ccccc4)cc2)O3)cc1`, the cytotoxicity call was “active”.
In the case of `COc1ccc(NC(=O)Nc2ccc3c(c2)C(=O)N([C@@H](C)CO)C[C@@H](C)[C@@H](CN(C)S(=O)(=O)c2ccc(OC)cc2)OCCCC[C@H](C)O3)cc1`, the cytotoxicity call was “inactive”.
For `C[C@@H]1CCCCO[C@@H](CN(C)C(=O)Cc2ccccc2)[C@H](C)CN([C@H](C)CO)C(=O)c2cc(NC(=O)Nc3ccccc3)ccc2O1`, the cytotoxicity call was “inactive”.
`Cc1ccc(/C=N/Nc2cnnc(=O)[nH]2)o1` was tested, and the cytotoxicity call was “inactive”.
With `COc1ccc(NC(=O)N(C)C[C@H]2Oc3ccc(NS(=O)(=O)c4cn(C)cn4)cc3CC(=O)N([C@@H](C)CO)C[C@@H]2C)cc1` the cytotoxicity call was “inactive”.
In the case of `C[C@@H]1CN([C@@H](C)CO)C(=O)c2cccc(NS(=O)(=O)c3ccc(Cl)cc3)c2O[C@H]1CN(C)Cc1ccc(Oc2ccccc2)cc1`, the cytotoxicity call was “inactive”.
For `C[C@H](CO)N1C[C@H](C)[C@@H](CN(C)CC2CC2)OCCCC[C@H](C)Oc2ccc(NC(=O)Nc3cccc4ccccc34)cc2C1=O`, the cytotoxicity call was “inactive”.
`C[C@H]1[C@H]([Si](C)(C)F)[C@@H](CC(=O)N(CCO)Cc2ccccc2)O[C@]12C(=O)N(c1ccccc1)c1ccccc12` was tested, and the cytotoxicity call was “inactive”.
With `C[C@@H]1CCCCO[C@@H](CN(C)C(=O)Nc2ccc(F)cc2)[C@@H](C)CN([C@@H](C)CO)C(=O)c2cc(NC(=O)NC3CCCCC3)ccc2O1` the cytotoxicity call was “active”.
For `CCc1nc2ccc(C(=O)NC3CCN(Cc4ccccc4)CC3)cn2c1N(C)CCN1CCOCC1`, the cytotoxicity call was “inactive”.
`C[C@@H]1CCCCO[C@@H](CN(C)Cc2ccc(C(=O)O)cc2)[C@@H](C)CN([C@H](C)CO)C(=O)c2cc(NS(=O)(=O)c3cccs3)ccc2O1` was tested, and the cytotoxicity call was “inactive”.
In the case of `C[C@H](CO)N1C[C@H](C)[C@H](CN(C)C(=O)Nc2cccc3ccccc23)Oc2ccc(NC(=O)Nc3ccccc3)cc2CC1=O`, the cytotoxicity call was “inactive”.
For `Cc1ccc(S(=O)(=O)Nc2cccc3c2O[C@H](CN(C)S(=O)(=O)c2cn(C)cn2)[C@@H](C)CN([C@@H](C)CO)C3=O)cc1`, the cytotoxicity call was “inactive”.
In the case of `CCN(CC)CCOCCOC(=O)C(CC)(CC)c1ccccc1.O=C(O)CC(O)(CC(=O)O)C(=O)O`, the cytotoxicity call was “inactive”.
In the case of `C[C@@H]1CN([C@H](C)CO)C(=O)c2cc(NC(=O)Cc3ccccc3)ccc2O[C@@H](C)CCCCO[C@@H]1CN(C)CC1CCCCC1`, the cytotoxicity call was “inactive”.
`C[C@@H]1CCCCO[C@H](CN(C)S(=O)(=O)c2ccc(F)cc2)[C@@H](C)CN([C@H](C)CO)C(=O)c2cc(NS(C)(=O)=O)ccc2O1` was tested, and the cytotoxicity call was “inactive”.
In the case of `Cc1noc(C)c1NC(=O)N(C)C[C@H]1Oc2ccc(NS(C)(=O)=O)cc2C(=O)N([C@@H](C)CO)C[C@H]1C`, the cytotoxicity call was “inactive”.
With `Cc1ccc(S(=O)(=O)Nc2ccc3c(c2)CC(=O)N([C@H](C)CO)C[C@@H](C)[C@H](CN(C)Cc2ccc(Cl)c(Cl)c2)O3)cc1` the cytotoxicity call was “inactive”.
In the case of `CCc1nc2ccc(C(=O)Nc3cc(-c4ccccc4)ccc3OC)cn2c1N(C)C(=O)c1cccc(OC)c1`, the cytotoxicity call was “inactive”.
For `Cc1noc(C)c1S(=O)(=O)Nc1ccc2c(c1)C(=O)N([C@H](C)CO)C[C@H](C)[C@H](CN(C)Cc1ccc(C(F)(F)F)cc1)OCCCC[C@@H](C)O2`, the cytotoxicity call was “inactive”.
With `C[C@@H]1CCCCO[C@@H](CN(C)C(=O)Nc2ccc(C(F)(F)F)cc2)[C@@H](C)CN([C@H](C)CO)C(=O)c2cc(N(C)C)ccc2O1` the cytotoxicity call was “inactive”.
`CO[C@@H]1CN(C)C(=O)c2ccc(NC(=O)Nc3ccc(Cl)cc3)cc2OC[C@H](C)N(C(=O)Nc2c(C)noc2C)C[C@@H]1C` was tested, and the cytotoxicity call was “inactive”.
For `C[C@H]1CN([C@@H](C)CO)C(=O)c2cc(NC(=O)CCN3CCOCC3)ccc2O[C@@H]1CN(C)C(=O)Nc1ccc(F)cc1`, the cytotoxicity call was “inactive”.
`C[C@H](CO)N1C[C@H](C)[C@H](CN(C)Cc2ccc(Cl)c(Cl)c2)OCCCC[C@H](C)Oc2ccc(NC(=O)c3ccccc3)cc2C1=O` was tested, and the cytotoxicity call was “inactive”.
With `COc1ccc(NC(=O)Nc2ccc3c(c2)CC(=O)N([C@@H](C)CO)C[C@H](C)[C@H](CN(C)Cc2ccc(-c4ccccc4)cc2)O3)cc1` the cytotoxicity call was “active”.
`NCc1ccncc1` was tested, and the cytotoxicity call was “inactive”.
With `C[C@@H]1CCCCO[C@H](CN(C)C(=O)Nc2ccc(C(F)(F)F)cc2)[C@@H](C)CN([C@H](C)CO)C(=O)c2cc(N(C)C)ccc2O1` the cytotoxicity call was “inactive”.
In the case of `COc1ccccc1C#Cc1ccc2c(c1)O[C@@H](CN(C)Cc1cncnc1)[C@H](C)CN([C@H](C)CO)S2(=O)=O`, the cytotoxicity call was “inactive”.
With `C[C@H]1CN([C@@H](C)CO)C(=O)Cc2cc(NC(=O)Nc3ccc(F)cc3)ccc2O[C@H]1CN(C)Cc1ccc(Cl)c(Cl)c1` the cytotoxicity call was “active”.
`C[C@@H]1CCCCO[C@H](CN(C)S(=O)(=O)c2cccs2)[C@@H](C)CN([C@@H](C)CO)C(=O)c2cc(NS(=O)(=O)c3cn(C)cn3)ccc2O1` was tested, and the cytotoxicity call was “inactive”.
In the case of `C[C@H](CO)N1C[C@H](C)[C@@H](CN(C)C(=O)CCC(F)(F)F)OCc2ccccc2-c2c(n(C)c3ccccc23)C1=O`, the cytotoxicity call was “inactive”.
